D2 antag = antagonizes the human D2 dopamine receptor. P14416. inhibition, % at 10 µM. hit rate 2% among 340,000. HEK293 TREx D2 cells, calcium flux, dopamine EC80; in the data active = inhibition above about 30%; inactive = below that, where a call was filed; also: 0% is about no effect
Target sequence (P14416 whole entry, looked up): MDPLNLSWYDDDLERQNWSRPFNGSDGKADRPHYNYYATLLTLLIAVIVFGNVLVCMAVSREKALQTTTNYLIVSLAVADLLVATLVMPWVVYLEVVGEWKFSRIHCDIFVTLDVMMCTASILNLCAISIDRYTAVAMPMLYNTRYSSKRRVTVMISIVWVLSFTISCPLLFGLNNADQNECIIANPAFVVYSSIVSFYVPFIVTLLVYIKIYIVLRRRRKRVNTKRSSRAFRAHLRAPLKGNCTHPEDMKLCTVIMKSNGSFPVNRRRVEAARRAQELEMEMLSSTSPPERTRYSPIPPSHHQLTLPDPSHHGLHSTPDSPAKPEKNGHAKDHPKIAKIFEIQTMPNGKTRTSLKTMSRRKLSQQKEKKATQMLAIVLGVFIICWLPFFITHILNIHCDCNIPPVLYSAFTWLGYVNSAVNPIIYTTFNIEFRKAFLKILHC
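Calcium flux kinetic readout in an inducible HEK293 TREx D2 line plated overnight at 30 C. After 180 s compound exposure, an EC80 dopamine challenge follows with another 180 s kinetic read to detect antagonism.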
D2 PAM-1 = potentiates the human D2 dopamine receptor allosterically; P14416; DiscoveRx D2 beta-arrestin cells, luminescence, 90 min; 100% = 57 uM dopamine signal; potentiation, % (concentration not given with the values); hit rate 0.23% among 360,000; AID 624464; in the data active = potentiation above about 50%
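PathHunter beta-arrestin assay in DiscoveRx D2 cells. Compounds were added with an EC20 of dopamine (50 nM final) for 90 min at 37 deg C. Luminescence was read 1 h after detection reagent, with 57 uM dopamine as the EC100 control.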
D2 ag-1 = D2 dopamine receptor (human) agonism; P14416; HEK293 T-REx D2 cells, calcium flux agonist mode; activation, % at 2 µM; hit rate 0.53% among 340,000;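 active = activation over 3 SD above normal in the single-dose calcium agonist read, cut at about 30% in these data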; also: 0% is about no effect
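Agonism is scored from calcium flux in a force-coupled, inducible HEK293 cell line expressing D2, read kinetically for 180 s after compound addition against dopamine controls.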
D2 PAM-2 = D2 dopamine receptor (human) potentiation. P14416. HEK293 T-REx D2, calcium flux, EC20 dopamine potentiation. potentiation, % at 10 µM. hit rate 0.34% among 340,000;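 active = potentiation over 3 SD above the plate norm, cut at about 30% in these data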; also: 0% is about no effect
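Tetracycline-induced HEK293 T-REx cells force-coupled to calcium signalling expressed D2; compounds were pin-added after a 10 s baseline, read kinetically 180 s, then an EC20 dopamine challenge followed with a further 180 s calcium read.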
D2 ag-2 = agonists of human D2 dopamine receptor (beta-arrestin) | P14416 | DiscoveRx PathHunter D2 beta-arrestin, luminescence, 90 min; 100% = 57 uM dopamine signal | activation, % (test concentration not listed) | hit rate 0.084% among 360,000 | AID 624465; in the data active = activation above about 40%
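DiscoveRx PathHunter D2 beta-arrestin cells (2,100/well) attached overnight, then compound-stimulated 90 min at 37 C in HBSS/10 mM HEPES/0.1% Tween-20 buffer; beta-galactosidase complementation read by luminescence after 1 h at ambient temperature. Dopamine 57 uM final (EC100) as control.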
* hit, by the source's call; ? = inconclusive; . = not tested or not shown; ! = a repeat was not active. A selection: hits, their analogues and other compounds. The true share with any hit is near 2.4%.

SMILES	D2 antag	D2 PAM-1	D2 ag-1	D2 PAM-2	D2 ag-2
COc1ccc(C(CNC(=O)c2oc3ccc(Br)cc3c2C)N2CCCCC2)cc1 (configuration not stated)	-25	-32	0	-14	4
Cc1[nH]c2ccccc2c1CCNC(=O)c1ccc2c(c1[N+](=O)[O-])C(=O)c1ccccc1C2=O	-5	93*	0	-9	?
CCCn1c(O)c(CN2CCCCC2)c(C)c(C#N)c1=O	13	64*	14	-15	8
CN(C)NC(=S)Nc1cccc(Cl)c1	45*	-2	1	2	3
Cc1ccc(Cl)cc1NC(=O)COC(=O)c1ccc(N2CCCC2)c([N+](=O)[O-])c1	57*	.	0	-9	.
COc1ccc(-n2nc([N+](=O)[O-])c(=NCc3cccnc3)n2O)cc1	-11	?	-1	-3	?
O=C(Nc1ccc2c(c1)N(C1CCCC1)C(=O)c1ccccc1S2)c1ccc(F)cc1	.	.	1	0	.
O=c1c2ccccc2[nH]c(=S)n1CCCN1CCN(C2CCCCC2)CC1	82*	-31	0	-24	2
Cc1nn(C)c(C(=O)NCc2ccc(Cl)cc2)c1Cl	44*	-8	-1	-16	2
Clc1ccc(OCCSc2nnnn2C2CCCCC2)cc1	34*	-12	0	-7	-2
CCOC(=O)C1=C(CNCc2ccccc2)NC(=O)NC1c1ccc(C)cc1 (configuration not stated)	.	.	0	2	.
COc1cc2[nH]c(-c3ccc(C)cc3)cc(=O)c2cc1OC	84*	-31	-1	-20	1
Cc1ccc(-c2nc3c(c(SCC(=O)Nc4cccc(C(=O)O)c4)n2)Cc2cccc(C)c2O3)cc1	.	.	0	-8	.
Cn1nccc1C(=O)N1CCc2ccccc21	36*	-4	0	1	-5
O=[N+]([O-])c1cc(-c2nnc(C34CC5CC(CC(C5)C3)C4)o2)cc([N+](=O)[O-])c1	-6	145*	-1	-1	?
COc1cccc(OC)c1Oc1ccc(C(F)(F)F)cn1	66*	-5	0	9	2
Clc1cccc(CN2CCN(c3nc4nonc4nc3NC3CC3)CC2)c1	38*	-3	0	8	-2
O=C(c1cccc(S(=O)(=O)N2CCOCC2)c1)N1CCN(S(=O)(=O)c2cccs2)CC1	42*	-6	4	-1	-3
Cc1ccc(NC(=O)C2CCCN(c3ncnc4c3nc3n4CCCCC3)C2)cc1Cl (configuration not stated)	33*	-15	0	-9	-2
COc1ccc(C2=C(C)C(N3CCC(C(=O)Nc4cc(C)ccc4C)CC3)=NS2(=O)=O)cc1	.	.	0	-4	.
COc1ccc(C(=O)Nc2cccc(-c3cn4ccsc4n3)c2)c(OC)c1	.	.	1	7	.
O=C(CSc1nccn1-c1ccc(F)cc1)Nc1ccc2c(c1)OCO2	-29	-8	1	39*	-4
Cc1occc1-c1nnc(-c2cc([N+](=O)[O-])cc([N+](=O)[O-])c2)o1	1	66*	0	6	?
CC(=O)c1ccc(NC(=O)c2ccc3nc(-c4ccco4)c(-c4ccco4)nc3c2)cc1	.	76*	.	.	13
O=C(O)COc1ccccc1/C=C1\SC(=S)N(NC(=O)c2ccccc2O)C1=O	7	8	0	-10	-3
SMILES	D2 antag	D2 PAM-1	D2 ag-1	D2 PAM-2	D2 ag-2
CC(C)Nc1cc(N2CCN(C3CCCCC3)CC2)c2noc3c2c1C(=O)c1ccccc1-3	.	.	0	-2	.
CN(CC(=O)Nc1ccccc1Cl)C(=O)COC(=O)c1ccc([N+](=O)[O-])cc1Cl	-3	53*	-1	-7	?
CN1CCN(C(=O)c2ccccc2NC(=O)c2ccccc2Br)CC1	3	6	0	9	2
COc1ccc(N(CC(=O)NCCc2ccc(C)cc2)S(=O)(=O)c2c(C)noc2C)cc1	1	19	0	-7	4
CCCc1nc2c(=O)n(C)c(=O)nc-2n(C)n1	-6	30	0	-2	54*
COc1cc(-c2cc(C(=O)Nc3ccccc3N3CCOCC3)c3ccccc3n2)cc(OC)c1OC	-24	24	0	33*	-5
CCc1ccc(NC(=O)CC2C(=O)N(c3cccc(OC)c3)C(=O)N2Cc2ccc(F)cc2)cc1 (configuration not stated)	.	.	0	4	.
CC(=O)Nc1ccc(NC(=O)CCCn2nc(C)c3sc4ccccc4c3c2=O)cc1	.	.	1	8	.
COc1cc(-c2noc(C3CC(=O)N(c4cc(C)ccc4C)C3)n2)cc(OC)c1OC (configuration not stated)	.	.	0	-1	.
CC1(C)CC(NC(=O)c2cc([N+](=O)[O-])cc([N+](=O)[O-])c2)CC(C)(C)N1	0	-1	0	-15	4
O=C(NC1CCN(Cc2ccccc2)CC1)c1cncc(Br)c1	85*	-29	0	-37	-2
COc1ccc(OC)c(NC(=O)CNC(c2ccccc2)c2ccccc2)c1	31*	-3	0	4	-5
O=C1CCCC/C1=C\Nc1ccc(O)cc1	5	10	-2	-2	9
Cc1ccc(NC(=O)CN(C)S(=O)(=O)c2ccc3c(c2)n(C)c(=O)c(=O)n3C)c(C)c1	1	-6	-1	0	-5
Cc1ccc(NC(=O)COc2coc(CN3CCN(Cc4ccccc4)CC3)cc2=O)cc1	4	-7	-1	11	4
CN1CCN(C(=O)CSc2nc(-c3cccs3)ccc2C#N)CC1	-5	-5	-1	37*	2
COc1ccccc1N1CCN(CC(=O)Nc2ccc(Cl)c(C(F)(F)F)c2)CC1	81*	-19	1	-30	3
Nc1nnc(CC(=O)N/N=C/c2cccc(OCCOc3ccccc3)c2)s1	31*	21	-1	0	-1
CCn1c(C)c(C)c2cc(C(=O)NCC(C)c3ccccc3)ccc21 (configuration not stated)	.	.	-1	4	.
CCOc1ccc(C(=O)c2cn(CC(=O)Nc3ccc(F)cc3)c3cc4c(cc3c2=O)OCCO4)cc1	.	.	-1	11	.
COc1ccccc1CN1CCc2c([nH]c3ccccc23)C1	53*	-69	4	-19	-4
Cc1ccccc1-c1cc2nccc(-c3cc(Cl)ccc3O)n2n1	.	.	-1	-14	.
CCOc1ccc(C2=C(C(=O)CC)Sc3nncn3N2C(=O)CC)cc1	.	.	1	-7	.
Nc1nnnn1/N=C/c1cccc(OCc2ccccc2Cl)c1	31*	-20	-2	3	-4
CCc1cc(C(=O)OC)c(NC(=O)CC2SC(=NC)N(C)C2=O)s1 (configuration not stated)	63*	4	0	-6	2
Cc1cccc(N(Cc2ccccc2)C(=O)c2ccc(F)c(S(=O)(=O)N3CCOCC3)c2)c1	0	-16	0	-2	8

Compound activity from PubChem BioAssay.
